How the values were obtained:
CMK = experiment: CellTox Green cytotoxicity fluorescence relative to DMSO vehicle (fold of vehicle RFU); higher = more cell death (loss of membrane integrity), active = 2 or more
Method in brief: (§1)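 Cytotoxicity values reflect loss of membrane integrity and are fluorescence expressed as fold of the DMSO vehicle. MV4-11, CMK and Kasumi-1 cells were seeded at 4.0 × 10^4 cells per well with CellTox Green reagent and treated with single Selleckchem apoptosis library compounds at final 0.01, 0.1 and 1 µM, with 0.1% DMSO as vehicle. Plates were held at 37 °C, 5% CO2 and read at 24, 48 and 72 h.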

Kasumi-1 = experiment: as above
Method in brief: as §1

Measured: CellTox Green cytotoxicity fluorescence

Cc1cc2c(C(C)C)c(O)c(O)c(C=O)c2c(O)c1-c1c(C)cc2c(C(C)C)c(O)c(O)c(C=O)c2c1O
inactive: CMK; 0.01 µM, 24 h 0.986 | CMK; 0.01 µM, 48 h 0.967 | CMK; 0.01 µM, 72 h 0.952 | CMK; 0.1 µM, 24 h 0.998 | CMK; 0.1 µM, 48 h 0.982 | CMK; 0.1 µM, 72 h 0.961 | CMK; 1 µM, 24 h 0.986 | CMK; 1 µM, 48 h 0.979 | CMK; 1 µM, 72 h 0.85 | Kasumi-1; 0.01 µM, 24 h 0.96 | Kasumi-1; 0.01 µM, 48 h 0.957 | Kasumi-1; 0.01 µM, 72 h 0.955 | Kasumi-1; 0.1 µM, 24 h 0.99 | Kasumi-1; 0.1 µM, 48 h 0.973 | Kasumi-1; 0.1 µM, 72 h 0.975 | Kasumi-1; 1 µM, 24 h 0.98 | Kasumi-1; 1 µM, 48 h 0.966 | Kasumi-1; 1 µM, 72 h 0.978

CN[C@@H]1C[C@H]2O[C@@](C)([C@@H]1OC)n1c3ccccc3c3c4c(c5c6ccccc6n2c5c31)C(=O)NC4 [Staurosporine]
active: Kasumi-1; 1 µM, 48 h 2.08 | Kasumi-1; 1 µM, 72 h 2.12
inactive: CMK; 0.01 µM, 24 h 0.96 | CMK; 0.01 µM, 48 h 0.998 | CMK; 0.01 µM, 72 h 1.07 | CMK; 0.1 µM, 24 h 1.01 | CMK; 0.1 µM, 48 h 1.29 | CMK; 0.1 µM, 72 h 1.4 | CMK; 1 µM, 24 h 1.1 | CMK; 1 µM, 48 h 1.45 | CMK; 1 µM, 72 h 1.29 | Kasumi-1; 0.01 µM, 24 h 0.984 | Kasumi-1; 0.01 µM, 48 h 1.18 | Kasumi-1; 0.01 µM, 72 h 1.24 | Kasumi-1; 0.1 µM, 24 h 1.08 | Kasumi-1; 0.1 µM, 48 h 1.54 | Kasumi-1; 0.1 µM, 72 h 1.74 | Kasumi-1; 1 µM, 24 h 1.67

O=c1[nH]c2ccccc2n1C1CCN(Cc2ccc(-c3[nH]c4cc5ncnc5cc4nc3-c3ccccc3)cc2)CC1
inactive: CMK; 0.01 µM, 24 h 1.02 | CMK; 0.01 µM, 48 h 0.991 | CMK; 0.01 µM, 72 h 0.913 | CMK; 0.1 µM, 24 h 0.983 | CMK; 0.1 µM, 48 h 0.97 | CMK; 0.1 µM, 72 h 0.906 | CMK; 1 µM, 24 h 0.966 | CMK; 1 µM, 48 h 0.967 | CMK; 1 µM, 72 h 0.949 | Kasumi-1; 0.01 µM, 24 h 0.972 | Kasumi-1; 0.01 µM, 48 h 0.961 | Kasumi-1; 0.01 µM, 72 h 0.96 | Kasumi-1; 0.1 µM, 24 h 0.969 | Kasumi-1; 0.1 µM, 48 h 0.99 | Kasumi-1; 0.1 µM, 72 h 0.958 | Kasumi-1; 1 µM, 24 h 1.08 | Kasumi-1; 1 µM, 48 h 1.29 | Kasumi-1; 1 µM, 72 h 1.35

CC[C@H](C)[C@@H]([C@@H](CC(=O)N1CCC[C@H]1[C@H](OC)[C@@H](C)C(=O)N[C@H](C)[C@@H](O)c1ccccc1)OC)N(C)C(=O)[C@@H](NC(=O)[C@@H](NC)C(C)C)C(C)C [Monomethyl auristatin E]
inactive: CMK; 0.01 µM, 24 h 1.24 | CMK; 0.01 µM, 48 h 1.82 | CMK; 0.01 µM, 72 h 1.43 | CMK; 0.1 µM, 24 h 1.52 | CMK; 0.1 µM, 72 h 1.56 | CMK; 1 µM, 24 h 1.97 | CMK; 1 µM, 72 h 1.78 | Kasumi-1; 0.01 µM, 24 h 1.06 | Kasumi-1; 0.01 µM, 48 h 1.27 | Kasumi-1; 0.01 µM, 72 h 1.44 | Kasumi-1; 0.1 µM, 24 h 1.17 | Kasumi-1; 0.1 µM, 48 h 1.42 | Kasumi-1; 0.1 µM, 72 h 1.53 | Kasumi-1; 1 µM, 24 h 1.31 | Kasumi-1; 1 µM, 48 h 1.56 | Kasumi-1; 1 µM, 72 h 1.62
active: CMK; 0.1 µM, 48 h 2.24 | CMK; 1 µM, 48 h 2.64

COc1ccc2c(c1)/C(=C/c1cnc[nH]1)C(=O)N2
inactive: CMK; 0.01 µM, 24 h 0.911 | CMK; 0.01 µM, 48 h 0.923 | CMK; 0.01 µM, 72 h 1.04 | CMK; 0.1 µM, 24 h 0.922 | CMK; 0.1 µM, 48 h 0.924 | CMK; 0.1 µM, 72 h 1.05 | CMK; 1 µM, 24 h 0.934 | CMK; 1 µM, 48 h 0.914 | CMK; 1 µM, 72 h 0.881 | Kasumi-1; 0.01 µM, 24 h 0.934 | Kasumi-1; 0.01 µM, 48 h 0.941 | Kasumi-1; 0.01 µM, 72 h 0.971 | Kasumi-1; 0.1 µM, 24 h 0.976 | Kasumi-1; 0.1 µM, 48 h 0.981 | Kasumi-1; 0.1 µM, 72 h 0.966 | Kasumi-1; 1 µM, 24 h 0.881 | Kasumi-1; 1 µM, 48 h 0.948 | Kasumi-1; 1 µM, 72 h 0.963

CC1=C(O)C(=O)C=C2C1=CC=C1[C@@]2(C)CC[C@@]2(C)[C@@H]3C[C@](C)(C(=O)O)CC[C@]3(C)CC[C@]12C [Celastrol]
active: CMK; 1 µM, 24 h 2.38 | CMK; 1 µM, 48 h 3.09 | CMK; 1 µM, 72 h 2.25
inactive: CMK; 0.01 µM, 24 h 0.959 | CMK; 0.01 µM, 48 h 0.961 | CMK; 0.01 µM, 72 h 0.98 | CMK; 0.1 µM, 24 h 0.946 | CMK; 0.1 µM, 48 h 0.94 | CMK; 0.1 µM, 72 h 0.932 | Kasumi-1; 0.01 µM, 24 h 0.916 | Kasumi-1; 0.01 µM, 48 h 0.923 | Kasumi-1; 0.01 µM, 72 h 0.903 | Kasumi-1; 0.1 µM, 24 h 0.954 | Kasumi-1; 0.1 µM, 48 h 0.962 | Kasumi-1; 0.1 µM, 72 h 0.952 | Kasumi-1; 1 µM, 24 h 1.23 | Kasumi-1; 1 µM, 48 h 1.43 | Kasumi-1; 1 µM, 72 h 1.47

COc1cc([C@@H]2c3cc4c(cc3[C@H](O)[C@H]3COC(=O)[C@@H]23)OCO4)cc(OC)c1OC [Picropodophyllin]
inactive: CMK; 0.01 µM, 24 h 0.955 | CMK; 0.01 µM, 48 h 0.958 | CMK; 0.01 µM, 72 h 0.973 | CMK; 0.1 µM, 24 h 1.06 | CMK; 0.1 µM, 48 h 1.23 | CMK; 0.1 µM, 72 h 1.08 | CMK; 1 µM, 24 h 1.34 | CMK; 1 µM, 72 h 1.58 | Kasumi-1; 0.01 µM, 24 h 0.945 | Kasumi-1; 0.01 µM, 48 h 0.978 | Kasumi-1; 0.01 µM, 72 h 0.997 | Kasumi-1; 0.1 µM, 24 h 0.993 | Kasumi-1; 0.1 µM, 48 h 0.999 | Kasumi-1; 0.1 µM, 72 h 1.06 | Kasumi-1; 1 µM, 24 h 1.16 | Kasumi-1; 1 µM, 48 h 1.35 | Kasumi-1; 1 µM, 72 h 1.48
active: CMK; 1 µM, 48 h 2.12

O=C(O)C(=O)c1cn(Cc2ccccc2)c2ccc(-c3ccc(OC(F)(F)F)cc3)cc12 [Tiplaxtinin]
inactive: CMK; 0.01 µM, 24 h 1.02 | CMK; 0.01 µM, 48 h 1.01 | CMK; 0.01 µM, 72 h 1 | CMK; 0.1 µM, 24 h 1.01 | CMK; 0.1 µM, 48 h 1.02 | CMK; 0.1 µM, 72 h 0.987 | CMK; 1 µM, 24 h 0.968 | CMK; 1 µM, 48 h 0.972 | CMK; 1 µM, 72 h 0.943 | Kasumi-1; 0.01 µM, 24 h 1.02 | Kasumi-1; 0.01 µM, 48 h 1.01 | Kasumi-1; 0.01 µM, 72 h 1.03 | Kasumi-1; 0.1 µM, 24 h 1.02 | Kasumi-1; 0.1 µM, 48 h 1.02 | Kasumi-1; 0.1 µM, 72 h 1.03 | Kasumi-1; 1 µM, 24 h 0.968 | Kasumi-1; 1 µM, 48 h 0.983 | Kasumi-1; 1 µM, 72 h 0.973

COc1cc(C)[nH]c(=O)c1CNC(=O)c1c(C)n([C@H](C)C2CCOCC2)c2ccccc12
inactive: CMK; 0.01 µM, 24 h 0.942 | CMK; 0.01 µM, 48 h 0.948 | CMK; 0.01 µM, 72 h 0.965 | CMK; 0.1 µM, 24 h 0.936 | CMK; 0.1 µM, 48 h 0.944 | CMK; 0.1 µM, 72 h 0.919 | CMK; 1 µM, 24 h 0.949 | CMK; 1 µM, 48 h 0.973 | CMK; 1 µM, 72 h 0.965 | Kasumi-1; 0.01 µM, 24 h 0.935 | Kasumi-1; 0.01 µM, 48 h 0.952 | Kasumi-1; 0.01 µM, 72 h 0.966 | Kasumi-1; 0.1 µM, 24 h 0.97 | Kasumi-1; 0.1 µM, 48 h 0.948 | Kasumi-1; 0.1 µM, 72 h 0.954 | Kasumi-1; 1 µM, 24 h 1.03 | Kasumi-1; 1 µM, 48 h 0.982 | Kasumi-1; 1 µM, 72 h 0.976

Cn1c(COP(=O)(NCCBr)NCCBr)cnc1[N+](=O)[O-]
inactive: CMK; 0.01 µM, 24 h 0.974 | CMK; 0.01 µM, 48 h 0.98 | CMK; 0.01 µM, 72 h 0.991 | CMK; 0.1 µM, 24 h 0.972 | CMK; 0.1 µM, 48 h 0.996 | CMK; 0.1 µM, 72 h 1.07 | CMK; 1 µM, 24 h 0.975 | CMK; 1 µM, 48 h 1.24 | CMK; 1 µM, 72 h 1.89 | Kasumi-1; 0.01 µM, 24 h 1.03 | Kasumi-1; 0.01 µM, 48 h 0.968 | Kasumi-1; 0.01 µM, 72 h 0.958 | Kasumi-1; 0.1 µM, 24 h 0.962 | Kasumi-1; 0.1 µM, 48 h 0.956 | Kasumi-1; 0.1 µM, 72 h 0.952 | Kasumi-1; 1 µM, 24 h 0.977 | Kasumi-1; 1 µM, 48 h 0.974 | Kasumi-1; 1 µM, 72 h 0.977

Reference: the supplement of paper PMC7595190
